Our source for the Potency, activity change, negative = inhibition and max response values is PubChem BioAssay (NCATS).

Experiment [1] concerns the target Cytochrome P450 3A4 (Homo sapiens) (UniProt P08684). Put plainly: qHTS Assay for Inhibitors and Substrates of Cytochrome P450 3A4 (AID 884). Further: on the % scale 0 is the no-effect control and ±100 the full control effect; nearly all actives have a fitted effect of over 50% in size. In outline: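 Luminescent readout of luciferin produced by CYP3A4 (20 nM) dealkylation of Luciferin-PPXE, 25 uM (its KM). NADPH-driven reaction ran 60 min at RT after 10 min compound preincubation; data scaled to 57 uM ketoconazole as 100% inhibition.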
For orientation: Quantitative high-throughput screening tests each substance at several concentrations.

A short description of experiment [2]: Confirmation and Secondary Assay for Modulators of Hemoglobin Beta Chain Splicing at IVS2 654 locus (AID 910).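 Further: HeLa cells stably carrying EGFP split by mutant beta-globin IVS2-654 intron; % of control where 0% means no effect.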 In outline:
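HeLa cells stably expressing EGFP interrupted by β-globin IVS2-654 intron, seeded overnight in Opti-MEM/2% FCS, then treated 2 days at 37 °C. Restored splicing read as total peak GFP intensity per well by laser scanning cytometry (488 nm excitation, 500–520 nm emission); 500 nM antisense PNA as control.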

Experiment [3] is described as follows: Confirmation and Secondary Assay for Modulators of Hemoglobin Beta Chain Splicing at IVS2 705 locus (AID 930).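 Further: GFP fluorescence per well restored by corrected splicing of the IVS2-705 intron in EGFP.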 Further: potency means the concentration at half of the fitted maximal effect. In outline: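 First, HeLa EGFP-705 cells are seeded at 500/well in Optimem with 2% FCS and left overnight. Next, compound or DMSO is added for 2 days. Finally wells are laser-scanned and total peak GFP intensity scored.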
Experiment [4] is described as follows: qHTS Assay for Lipid Storage Modulators (AID 1519; calls by dose curve; on activity change, negative = inhibition: on the % scale 0 is the no-effect control and ±100 the full control effect). Conditions: Drosophila S3 cells, BODIPY lipid droplet/cell ratio, laser cytometry, cells loaded with oleic acid; for activity change, negative = inhibition: at 57.5 µM (top of the series). In outline: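 Cells seeded at 5,000 per well were treated with compounds over a concentration series and loaded with oleic acid (400 uM, as added). Lipid droplet fluorescence (488 nm excitation, 500-530 nm channel) was read by laser-scanning cytometry and normalized to 20 uM Triacsin C.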

Experiment [5] addresses Ubiquitin carboxyl-terminal hydrolase 1 (Homo sapiens) (UniProt O94782). Put plainly: Inhibitors of USP1/UAF1: Pilot qHTS (AID 504865).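 Further: rhodamine fluorescence freed from ubiquitin-rhodamine substrate followed over time; top concentration of the series differs between compounds; on the % scale 0 is the no-effect control and ±100 the full control effect; nearly all actives have a fitted effect of over 35% in size.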 The gist of the method: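 1nM USP1/UAF1 + cpd, 15 min RT; start w/ Ub-Rho 150nM final; kinetic FL 480/540 nm, 6 reads q60 s. Buffer 50mM HEPES pH 7.8, 0.5mM EDTA, 1mM TCEP, 0.01% Tween-20, 0.1 mg/ml BSA.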
In experiment [6] the target is Cytochrome P450 3A4 (Homo sapiens) (UniProt P08684). Description: qHTS Assay for Activators of Cytochrome P450 3A4 (AID 885). Further: nearly all actives have a fitted effect of over 65% in size. In outline:
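Activators are scored by enhanced luminescence from CYP3A4 conversion of luciferin-PPXE (25uM, equal to KM) to luciferin, after 60 min at RT with an NADPH-regenerating system.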

Where [7] appears, read: measured here: cell count channel max response.
Setting [8] is: measured here: lipid channel max response.

Results filed as inconclusive are left out. Active and inactive are the calls of the source. Unless noted, the call rests on the fitted dose curve; in most records, active means well fitted curve in the direction sought with a large enough effect; inconclusive means small, poorly fitted or top-dose-only effect, or another doubt; inactive means no such curve, though single readings can be large; an effect the other way counts as inactive or inconclusive.

Cytochrome P450 3A4 (Homo sapiens), sequence (P08684 whole entry, looked up): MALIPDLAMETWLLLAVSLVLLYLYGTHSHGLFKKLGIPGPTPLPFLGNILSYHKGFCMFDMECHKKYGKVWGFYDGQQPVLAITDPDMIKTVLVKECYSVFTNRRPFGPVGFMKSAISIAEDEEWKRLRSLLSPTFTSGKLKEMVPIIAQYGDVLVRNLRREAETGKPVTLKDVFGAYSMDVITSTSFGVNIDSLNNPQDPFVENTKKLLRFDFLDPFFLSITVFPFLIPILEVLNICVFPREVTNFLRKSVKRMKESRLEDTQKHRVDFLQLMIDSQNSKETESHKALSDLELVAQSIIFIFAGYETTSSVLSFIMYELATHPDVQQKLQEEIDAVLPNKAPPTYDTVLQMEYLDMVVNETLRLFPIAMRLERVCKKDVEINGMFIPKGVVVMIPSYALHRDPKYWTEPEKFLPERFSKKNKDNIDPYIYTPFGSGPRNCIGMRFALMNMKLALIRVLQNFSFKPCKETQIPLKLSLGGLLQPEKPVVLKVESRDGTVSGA
Ubiquitin carboxyl-terminal hydrolase 1 (Homo sapiens), sequence (O94782 whole entry, looked up): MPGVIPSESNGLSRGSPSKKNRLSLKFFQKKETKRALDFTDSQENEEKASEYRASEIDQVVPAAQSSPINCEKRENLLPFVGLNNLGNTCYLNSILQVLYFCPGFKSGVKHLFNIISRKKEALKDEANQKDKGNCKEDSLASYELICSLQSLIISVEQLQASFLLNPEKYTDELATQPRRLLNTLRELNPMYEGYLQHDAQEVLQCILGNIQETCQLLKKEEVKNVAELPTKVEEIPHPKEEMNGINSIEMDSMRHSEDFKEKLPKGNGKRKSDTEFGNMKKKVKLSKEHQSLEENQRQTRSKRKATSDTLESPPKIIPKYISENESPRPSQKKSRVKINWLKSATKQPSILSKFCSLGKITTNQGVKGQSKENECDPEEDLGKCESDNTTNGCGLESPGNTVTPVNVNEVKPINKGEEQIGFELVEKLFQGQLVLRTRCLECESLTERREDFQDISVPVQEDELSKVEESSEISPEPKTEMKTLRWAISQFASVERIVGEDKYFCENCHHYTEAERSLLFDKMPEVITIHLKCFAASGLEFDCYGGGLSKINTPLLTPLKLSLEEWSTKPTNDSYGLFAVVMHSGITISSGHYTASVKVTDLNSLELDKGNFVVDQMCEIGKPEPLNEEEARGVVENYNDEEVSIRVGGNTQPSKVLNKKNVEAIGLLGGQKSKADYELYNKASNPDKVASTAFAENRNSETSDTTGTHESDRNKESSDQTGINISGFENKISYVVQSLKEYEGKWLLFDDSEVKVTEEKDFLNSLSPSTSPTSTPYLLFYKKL

Regarding `O=c1cccc2n1CC1CC2CN2CCCCC12` (configuration not stated), the Potency entry in experiment [1], in experiment [2], in experiment [3] and in experiment [5] was “inactive” each time. Moreover, the activity change, negative = inhibition in experiment [4] is 0.982% (inactive). In addition, the max response in experiment [4] (setting [7]) worked out at 1.81%; in experiment [4] (setting [8]) it was 1.59%.
Take `C[C@@]12CC(c3ccoc3)OC(=O)C1CC[C@@]1(C)C2C2C=C[C@@]1(O)C(=O)O2` (some centres not stated): the Potency entry in experiment [1], in experiment [2], in experiment [3] and in experiment [5] was “inactive” in each case. The activity change, negative = inhibition in experiment [4] was 2.16% (inactive). Also, the values for the max response in experiment [4] (setting [7]) and in experiment [4] (setting [8]) were 24.2% and 26.2%, respectively.
Turning to `CC(=O)OC1C2C(OC(=O)Cc3ccccc3)C(C)CC2(OC(C)=O)C(=O)/C(C)=C/C2C(CC[C@@]13CO3)C2(C)C` (some centres not stated), the Potency result in experiment [6], in experiment [3] and in experiment [5] was “inactive” in each case. Besides, in experiment [4], the activity change, negative = inhibition was -0.982% (inactive). The max response in experiment [4] (setting [7]) is -2.07%; in experiment [4] (setting [8]), -2.51%.
With `Nc1ncn[nH]1`, the Potency entry in experiment [6], in experiment [2], in experiment [3] and in experiment [5] was “inactive” in each case. In addition, in experiment [4], the activity change, negative = inhibition is 11.2% (inactive). Further, the figures for the max response in experiment [4] (setting [7]) and in experiment [4] (setting [8]) were 9.75% and 23.5%, respectively.
As for `CC(=O)C1CC[C@H]2C3CC[C@@H]4CC(O)CC[C@@]4(C)C3CC[C@]12C` (some centres not stated), the Potency entry in experiment [1], in experiment [3] and in experiment [5] was “inactive” in each case. In experiment [4], the activity change, negative = inhibition is 12.3% (inactive). Moreover, the max response amounted to 9.69% in experiment [4] (setting [7]) and 25.9% in experiment [4] (setting [8]).
For `CC1OC(O[C@@H]2C(O)CC(O[C@@H]3C(O)C[C@@H](OC4CC[C@]5(C)[C@H](CC[C@H]6[C@@H]5CC[C@]5(C)C(C7=CC(=O)OC7)C(O)C[C@@]65O)C4)OC3C)OC2C)CC(O)C1O` (some centres not stated), the Potency result in experiment [1] and in experiment [5] was “inactive” each time. Also, the Potency in experiment [3] is 1000 nM (active). Besides, the activity change, negative = inhibition in experiment [4] is 10.1% (inactive). The max response was 12.5% in experiment [4] (setting [7]) and 20.2% in experiment [4] (setting [8]).
As to `CCN1C[C@@]2(C)CC[C@@H](OC)[C@@]34C2C(O)[C@@]2(OCO[C@]25CC(OC)C2C[C@@]3(O)C5C2O)C14` (some centres not stated), the Potency entry in experiment [6], in experiment [3] and in experiment [5] was “inactive” throughout. For the same compound, in experiment [4], the activity change, negative = inhibition was 2.86% (inactive). Moreover, the max response is 1.33% in experiment [4] (setting [7]) and 4.66% in experiment [4] (setting [8]).
Turning to `CC1O[C@@H](OC2CC(O)[C@@]3(CO)C4C(O)C[C@@]5(C)C(C6=CC(=O)OC6)CC[C@]5(O)C4CC[C@]3(O)C2)C(O)C(O)C1O` (some centres not stated), the Potency entry in experiment [1], in experiment [3] and in experiment [5] was “inactive” each time. The activity change, negative = inhibition in experiment [4] was 3.6% (inactive). In addition, the values for the max response in experiment [4] (setting [7]) and in experiment [4] (setting [8]) were 6.17% and 13.6%, respectively.
Turning to `CNC(=O)O/N=C(/C)SC`, the Potency entry in experiment [1], in experiment [3] and in experiment [5] was “inactive” throughout. For the same compound, the activity change, negative = inhibition in experiment [4] was 3.26% (inactive). In addition, the max response in experiment [4] (setting [7]) was 16.3%; in experiment [4] (setting [8]) it was 20.1%.
For `COc1cc(C2c3cc4c(cc3C(O)C3COC(=O)C23)OCO4)cc(OC)c1O` (configuration not stated), the Potency entry in experiment [6], in experiment [2], in experiment [3] and in experiment [5] was “inactive” throughout. Also, the activity change, negative = inhibition in experiment [4] was 7.14% (inactive). The max response in experiment [4] (setting [7]) was -1.69%; in experiment [4] (setting [8]), 6.73%.
Consider `CCC(C)C(=O)c1c(O)c(C)c2oc3c(C)c(O)c(C(=O)C(C)CC)c(O)c3c2c1O` (configuration not stated), for which the Potency entry in experiment [1], in experiment [3] and in experiment [5] was “inactive” in each case. Moreover, the activity change, negative = inhibition in experiment [4] was -5.67% (inactive). The max response is -3.74% in experiment [4] (setting [7]) and -10.1% in experiment [4] (setting [8]).
As for `CC1CC(O)[C@]2(O)[C@]13CC(=O)OC[C@@]2(C)[C@@](C)(O)C(=O)C3` (some centres not stated), the Potency entry in experiment [6], in experiment [2], in experiment [3] and in experiment [5] was “inactive” in each case. In experiment [4], the activity change, negative = inhibition was 1.46% (inactive). Moreover, the max response in experiment [4] (setting [7]) stood at 13.4%; in experiment [4] (setting [8]), 16.3%.
